Here are results for 12 molecules from PubChem BioAssay (Tox21).

Assay [1] can be described thus: qHTS assay for small molecule agonists of the p53 signaling pathway (AID 651631; calls by dose curve; note: nearly all actives have a fitted effect of over 15% in size). Put shortly: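 HCT-116 p53RE-bla reporter line, 16 h compound treatment at 37 °C, then fluorescence after 2 h with B/G FRET substrate.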
In general terms: In qHTS, concentration-response curves come from the screen itself.

The nature of assay [2]: qHTS assay for small molecules that induce genotoxicity in human embryonic kidney cells expressing luciferase-tagged ATAD5 (AID 651632). Note: nearly all actives have a fitted effect of over 15% in size. Put shortly:
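Increased luciferase signal from ATAD5-tagged reporter cells indicates DNA-damage-driven ATAD5 induction. HEK293T cells are treated for 16 hr at 37C before detection with Amplite.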

A short description of assay [3]: qHTS assay for small molecules that induce genotoxicity in human embryonic kidney cells expressing luciferase-tagged ATAD5 - cell viability (AID 651634; calls by dose curve; note: nearly all actives have a fitted effect of over 25% in size). In short, it runs like this: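 Cytotoxicity counterscreen in HEK293T cells bearing an ATAD5-luciferase reporter: live-cell protease activity measured by CellTiter-Fluor fluorescence after 15.5 hr compound exposure.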

Assay [4] can be described thus: qHTS assay for small molecule disruptors of the mitochondrial membrane potential - cell viability (AID 720634; calls by dose curve;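 note: human HepG2 liver cancer cells; series mostly up to about 83 µM; nearly all actives have a fitted effect of over 20% in size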). Put shortly: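 After overnight attachment at 37 C, HepG2 cells received compound or DMSO vehicle for 1 hr. Viability is then taken from ATP-driven luminescence following a 30 min room-temperature CellTiter-Glo step.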
The nature of assay [5]: qHTS assay for small molecule disruptors of the mitochondrial membrane potential (AID 720635). Note: potency is the fitted concentration of half-maximal effect. Put shortly: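 Mitochondrial membrane potential tracked with Mito-MPS dye, red aggregates (ex 540/em 590 nm) against green monomers (ex 490/em 535 nm). Compound treatment 1 hr at 37C, dye 30 min in HepG2.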
Assay [6] can be described thus: qHTS assay to test for compound auto fluorescence at 590 nm (red) in HepG2 cells (AID 720674). In short, it runs like this: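 Red autofluorescence (Ex/Em 540/590 nm, Rose Bengal sodium equivalents) was measured in HepG2 cells, 2,000 per well in MEM plus 10% FBS, plated overnight at 37 C. Readings were taken 1 hr after adding 23 nL compound or DMSO, at 37 C and 5% CO2.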

Assay [7] is described as follows: qHTS assay to test for compound auto fluorescence at 535 nm (green) in HepG2 cells (AID 720675).
Assay [8] is described as follows: qHTS assay to test for compound auto fluorescence at 460 nm (blue) in HEK293 cells (AID 720678). In short, it runs like this: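 Measured: blue fluorescence (Ex 405/Em 460 nm) of compound-treated HEK293 cells, incubated overnight at 37C with 5% CO2 and scaled to triamterene equivalents.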
The nature of assay [9]: qHTS assay to test for compound auto fluorescence at 590 nm (red) in HEK293 cells (AID 720679). In short, it runs like this:
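Using HEK293 cells at 2,000 per well, the screen added 23 nL of each compound after cell attachment and incubated overnight (37C, 5% CO2). The plate reader then captured red-label fluorescence, Ex/Em 540/590nm.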

Assay [10] is described as follows: qHTS assay for small molecule agonists of the p53 signaling pathway - cell viability (AID 651633; calls by dose curve;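 note: p53RE-bla HCT reporter cells with a stable beta-lactamase p53 reporter; series mostly up to about 83 µM; nearly all actives have a fitted effect of over 30% in size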). Put shortly:
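Viability counter-read: CellTiter-Glo luminescence (30 min, room temperature) in the same p53RE-bla plates. These plates had been exposed to compounds for 16 h at 37 C.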

Inconclusive results are not listed. Calls of active or inactive are those of the source. Unless noted, calls come from the whole dose curve; as a rule, active = well fitted curve in the direction sought with a large enough effect in the repeat runs; inconclusive = weak or mixed curves; inactive = no such curve, though single readings can be large; an effect the other way counts as inactive or inconclusive.

For the molecule `O=C1O[C@H]([C@H](O)CO)C(O)=C1O`, the Potency result in assay [1], in assay [2], in [3], in assay [4], in assay [5] and in assay [8] was “inactive” each time. The molecule was called inactive in assay [6], in [7] and in assay [9].

Take `CC(=O)OC/C=C(\C)CCC=C(C)C`: the Potency entry in [1], in assay [2], in [10], in assay [3], in assay [4] and in assay [8] was “inactive” throughout. Also, the outcome in assay [6], in assay [7] and in assay [9] was inactive.

`O=c1n(CCCN2CCN(c3cccc(Cl)c3)CC2)nc2ccccn12`: the Potency result in assay [1], in assay [10], in assay [3], in assay [4], in [5] and in [8] was “inactive” in each case. In addition, the molecule was called inactive in assay [6], in [7] and in [9].

`CC(C=O)Cc1ccc(C(C)(C)C)cc1` (configuration not stated): the Potency result in assay [2], in [10], in assay [3], in assay [4] and in [8] was “inactive” throughout. Further, the Potency in assay [5] is 61.1 µM (active). In addition, the call in [6], in [7] and in assay [9] was inactive.

Take `C1CCCNCC1`: the Potency entry in assay [2], in [10], in [3], in assay [4], in assay [5] and in assay [8] was “inactive” throughout. For the same molecule, the outcome in assay [6], in [7] and in assay [9] was inactive.

For `CC1=CC(=O)CC(C)(C)C1`, the Potency entry in assay [1], in [10], in assay [3], in [4], in [5] and in assay [8] was “inactive” in each case. Further, the molecule was classed as inactive in [6], in [7] and in [9].

For `COc1c(Cl)ccc(Cl)c1C(=O)O`, the Potency result in assay [2], in [10], in [3], in [4], in assay [5] and in assay [8] was “inactive” in each case. In addition, the molecule was called inactive in assay [6], in [7] and in [9].

As for `CCN(CC)CCNC(=O)c1ccc(N)cc1`, the Potency result in [2], in [10], in [3], in [4] and in assay [8] was “inactive” throughout. Besides, in assay [5], the Potency was 13.3 µM (active). For the same molecule, the outcome in assay [6], in assay [7] and in [9] was inactive.

Consider `Cc1ncc(CO)c(CO)c1O`, for which the Potency entry in assay [1], in [10], in assay [3], in [4], in assay [5] and in assay [8] was “inactive” in each case. Besides, the molecule was called inactive in assay [6], in [7] and in [9].

Consider `O=C1CCCCCCCCCCC1`, for which the Potency entry in [2], in assay [10], in assay [3], in [4], in assay [5] and in assay [8] was “inactive” in each case. The molecule was called inactive in assay [6], in assay [7] and in assay [9].

With `CN=C(NC#N)NCCSCc1nc[nH]c1C`, the Potency entry in assay [2], in [3], in [4], in assay [5] and in assay [8] was “inactive” in each case. Further, the result in [6], in assay [7] and in assay [9] was inactive.

With `OCCOCCOCCOCCOCCO`, the Potency result in [1], in [10], in assay [3], in assay [4], in [5] and in assay [8] was “inactive” in each case. For the same molecule, the outcome in assay [6], in assay [7] and in assay [9] was inactive.
